This is an account of results in PubChem BioAssay (Tox21).

Unmarked numbers belong to inactive results. Records with an inconclusive call do not appear. Activity calls are given as the source filed them. Unless noted, the call rests on the fitted dose curve; in most records, active means well fitted curve in the direction sought with a large enough effect in the repeat runs; inconclusive means weak or mixed curves; inactive means no such curve, though single readings can be large; an effect the other way counts as inactive or inconclusive.

A short description of assay [1]: qHTS assay to identify small molecule agonists of the androgen receptor (AR) signaling pathway in the presence of an antagonist - cell viability counter screen (AID 1259379).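 Further: MDA-kb2 human breast cancer cells carrying an MMTV luciferase reporter; series mostly up to about 92 µM; nearly all actives have a fitted effect of over 25% in size.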 In short, it runs like this: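 In MDA-kb2 cells (human breast carcinoma, MMTV-luciferase), compounds at 15 concentrations plus 3.0uM nilutamide; 16 hr, 37C, 0% CO2; CellTiter-Fluor fluorescence read for viability.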
In general terms: Quantitative high-throughput screening tests each substance at several concentrations.

Assay [2] is described as follows: qHTS assay to identify small molecule agonists of the estrogen receptor beta (ER-beta) signaling pathway - cell viability counter screen (AID 1259380). Further: nearly all actives have a fitted effect of over 30% in size. In short, it runs like this: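 Viability of ER-beta-UAS-bla HEK293T cells was determined by CellTiter-Glo luminescence following 16 hr treatment with test compounds at 37C.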
Assay [3] can be described thus: qHTS assay to identify small molecule antagonists of the estrogen receptor beta (ER-beta) signaling pathway - cell viability counter screen (AID 1259382).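 Further: HEK293T cells carrying ER-beta-UAS-bla reporter stimulated with estradiol; series mostly up to about 92 µM; nearly all actives have a fitted effect of over 55% in size.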 In short, it runs like this: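 Tox21 10K library tested in qHTS format on ER-beta-bla HEK293T cells stimulated with 1nM E2; 16 hr treatment at 37C. Same-well CellTiter-Glo luminescence served as the cell viability measure.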

Assay [4] in a line: qHTS assay to identify small molecule agonists or antagonists of the thyroid stimulating hormone receptor (TSHR) signaling pathway - wild type cell line counter screen (AID 1259384; calls by dose curve). In short, it runs like this:
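Counter screen in untransfected Hek293: compounds (15-point titration, triplicate) plus phosphodiesterase inhibitor Ro20-1724 added after 18 h plating; 30 min RT. Intracellular cAMP via competitive d2/cryptate immunoassay, 1 h incubation.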

Assay [5] addresses Thyrotropin receptor (Homo sapiens) (UniProt P16473). In words: qHTS assay to identify small molecule antagonists of the thyroid stimulating hormone receptor (TSHR) signaling pathway (AID 1259385; calls by dose curve; further: nearly all actives have a fitted effect of over 20% in size). In short, it runs like this: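 Antagonist mode: compound-treated TSHR-expressing HEK293 cells were stimulated with 1.5 ng/mL TSH (final) in presence of Ro20-1724 for 30 min at RT. HTRF cAMP detection after 1 h; each compound tested at 15 concentrations, triplicate.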

Assay [6] can be described thus: qHTS assay to identify small molecule agonists of the estrogen receptor alpha (ER-alpha) signaling pathway in the presence of an antagonist - cell viability counter screen (AID 1259386).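 Further: series mostly up to about 92 µM; cells exposed to compounds for 22 h at 37 °C before the viability read; nearly all actives have a fitted effect of over 30% in size.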 In short, it runs like this:
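Fluorescent CellTiter-Fluor viability signal from VM7Luc4E2 cells, with the reagent added during the final hour of a 22hr compound exposure at 37C in the presence of 10.0nM ICI-182,780.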

The target of assay [7] is Progesterone receptor (Homo sapiens) (UniProt P06401). As to the kind of experiment: qHTS assay to identify small molecule agonists of the progesterone receptor (PR) signaling pathway (AID 1346784; calls by dose curve; further: nearly all actives have a fitted effect of over 30% in size; further: potency means the concentration at half of the fitted maximal effect). In short, it runs like this: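 Fluorescence from LiveBLAzer B/G FRET substrate cleavage (2 hr, RT) reported PR activation in PR-UAS-bla HEK 293T cells treated 16 hr at 37C/5% CO2 with compounds; medium contained 2% charcoal-stripped FBS.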

For assay [8] the target is unchanged. As to the kind of experiment: qHTS assay to identify small molecule antagonists of the progesterone receptor (PR) signaling pathway (AID 1346795; active means well fitted inhibition curve with a large enough effect in the signal ratio in the repeat runs, not every such curve was filed as active; the % refers to the signal ratio). In short, it runs like this:
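Fluorescence intensity measured 2 hr after adding beta-lactamase FRET substrate to PR-UAS-bla HEK293T cells that had been co-treated 16 hr with compound and 1 nM R5020 (final concentration) in 2% charcoal-stripped FBS.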

Assay [9] in a line: qHTS assay to identify small molecule antagonists of the progesterone receptor (PR) signaling pathway - cell viability counter screen (AID 1346798). Further: series mostly up to about 92 µM; nearly all actives have a fitted effect of over 50% in size. In short, it runs like this:
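CellTiter-Glo luminescence; PR-UAS-bla HEK293T, 3,000 cells/well; compound + R5020, 16 hr, 37C/5% CO2; 30 min RT before read.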

The nature of assay [10]: qHTS assay to identify small molecule agonists of the progesterone receptor (PR) signaling pathway - cell viability counter screen (AID 1346799; calls by dose curve; further: nearly all actives have a fitted effect of over 45% in size). In short, it runs like this:
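In parallel with the beta-lactamase readout, cytotoxicity toward PR-UAS-bla HEK293T cells was measured by CellTiter-Glo luminescence following 16 hr compound incubation in 2% charcoal-stripped FBS medium.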

Assay [11] is described as follows: qHTS assay to identify small molecule antagonists of the TGF-beta/Smad signaling pathway - cell viability counter screen (AID 1346824). Further: nearly all actives have a fitted effect of over 50% in size. In short, it runs like this:
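Cytotoxicity counter-screen run in the same wells as the beta-lactamase Smad reporter read: CellTiter-Glo luminescence after 30 min at room temperature. HEK 293T SBE-bla cells had 5 hr compound exposure at 37 C with TGF-beta1 (0.25 ng/mL stock).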

A short description of assay [12]: qHTS assay to identify small molecule agonists of the TGF-beta/Smad signaling pathway - cell viability counter screen (AID 1346829). Further: top concentration of the series differs between compounds; nearly all actives have a fitted effect of over 45% in size. In short, it runs like this:
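CellTiter-Glo luminescence readout; SBE-bla HEK 293T cells, overnight plating, compound 5 hr at 37 C/5% CO2, then bla substrate 2 hr RT, then CellTiter-Glo 30 min RT.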

The nature of assay [13]: qHTS assay to identify small molecule agonists of the TGF-beta/Smad signaling pathway (AID 1346859; active means well fitted activation curve with a large enough effect in the signal ratio in the repeat runs, not every such curve was filed as active; the % refers to the signal ratio; further: series mostly up to about 77 µM). In short, it runs like this: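 After overnight seeding, SBE-bla HEK 293T cells are dosed with compounds in DMSO and kept 5 hr at 37 C, 5% CO2. LiveBLAzer-type FRET substrate is then applied for 2 hr at room temperature.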
The target in assay [14] is Thyrotropin-releasing hormone receptor (Homo sapiens) (UniProt P34981). In words: qHTS assay to identify small molecule antagonists of the thyrotropin-releasing hormone receptor (TRHR) signaling pathway (AID 1346877; active means well fitted inhibition curve with a large enough effect in the repeat runs, not every such curve was filed as active; further: series mostly up to about 51 µM). In short, it runs like this:
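In this cell-based calcium flux format, HEK293 cells expressing TRHR received test compound for 5 min before the agonist TRH (1 nM final). Dye loading lasted 2 h at 37 °C.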

The target is the same in assay [15]. In words: qHTS assay to identify small molecule agonists of the thyrotropin-releasing hormone receptor (TRHR) signaling pathway (AID 1346891; calls by dose curve; further: series mostly up to about 58 µM). In short, it runs like this:
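Compounds were tested as agonists at 15 concentrations, in triplicate, on TRHR-Hek293 cells; calcium-sensitive dye fluorescence was recorded for 3 min following addition.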

Assay [16] can be described thus: Human pregnane X receptor (PXR) small molecule agonists, qHTS cell viability counter screen (AID 1346977). Further: nearly all actives have a fitted effect of over 50% in size. In short, it runs like this: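 Viability counter screen: CellTiter-Fluor signal in PXR-Luc HepG2 cells, 24hr compound exposure, 37C, 5% CO2.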
Assay [17] has as its target Estrogen receptor (Homo sapiens) (UniProt P03372). In words: qHTS assay to identify small molecule agonists of the estrogen receptor alpha (ER-alpha) signaling pathway in the presence of an antagonist (AID 1259383; calls by dose curve; further: top concentration of the series differs between compounds; nearly all actives have a fitted effect of over 15% in size). In short, it runs like this:
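In VM7Luc4E2 cells, 4,000 per well, compounds at 15 concentrations were co-incubated 22hr at 37C with 10.0nM final ICI-182,780. Luminescence from the stably transfected 4×ERE-luciferase reporter was recorded 30min after ONE-Glo addition.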
On the % scale 0 is the no-effect control and ±100 the full control effect.

Sequence of Thyrotropin-releasing hormone receptor (Homo sapiens) (P34981 whole entry, looked up): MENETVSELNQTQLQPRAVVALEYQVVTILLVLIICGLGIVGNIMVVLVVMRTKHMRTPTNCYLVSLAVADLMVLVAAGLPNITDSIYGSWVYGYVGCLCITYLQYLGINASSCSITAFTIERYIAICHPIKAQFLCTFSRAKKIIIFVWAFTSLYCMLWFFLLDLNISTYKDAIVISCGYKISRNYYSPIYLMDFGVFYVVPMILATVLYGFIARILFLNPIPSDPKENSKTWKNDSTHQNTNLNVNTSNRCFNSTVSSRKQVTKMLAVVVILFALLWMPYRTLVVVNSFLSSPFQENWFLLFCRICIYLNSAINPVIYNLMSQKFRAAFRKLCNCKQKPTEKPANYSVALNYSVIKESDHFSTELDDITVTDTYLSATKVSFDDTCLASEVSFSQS
Sequence of Thyrotropin receptor (Homo sapiens) (P16473 whole entry, looked up): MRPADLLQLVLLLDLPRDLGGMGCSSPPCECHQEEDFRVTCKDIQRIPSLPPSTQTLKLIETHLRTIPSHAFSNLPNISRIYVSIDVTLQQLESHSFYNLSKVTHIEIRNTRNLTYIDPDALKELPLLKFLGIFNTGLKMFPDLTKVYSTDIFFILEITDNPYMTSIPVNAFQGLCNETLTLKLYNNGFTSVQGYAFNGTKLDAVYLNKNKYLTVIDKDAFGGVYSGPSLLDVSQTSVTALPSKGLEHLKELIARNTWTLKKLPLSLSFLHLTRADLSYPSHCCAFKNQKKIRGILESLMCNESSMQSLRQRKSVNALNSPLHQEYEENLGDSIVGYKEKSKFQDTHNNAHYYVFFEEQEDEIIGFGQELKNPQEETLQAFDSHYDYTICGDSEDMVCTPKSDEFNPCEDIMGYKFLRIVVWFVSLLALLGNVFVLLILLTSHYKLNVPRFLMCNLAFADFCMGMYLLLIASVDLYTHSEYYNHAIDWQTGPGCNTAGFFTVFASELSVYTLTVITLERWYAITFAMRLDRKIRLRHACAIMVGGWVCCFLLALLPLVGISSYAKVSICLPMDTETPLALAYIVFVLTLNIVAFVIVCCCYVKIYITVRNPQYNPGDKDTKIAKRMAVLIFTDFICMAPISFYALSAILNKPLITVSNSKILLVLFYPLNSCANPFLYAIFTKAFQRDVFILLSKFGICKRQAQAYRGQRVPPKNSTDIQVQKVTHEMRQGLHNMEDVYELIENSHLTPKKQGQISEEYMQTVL
Sequence of Progesterone receptor (Homo sapiens) (P06401 whole entry, looked up): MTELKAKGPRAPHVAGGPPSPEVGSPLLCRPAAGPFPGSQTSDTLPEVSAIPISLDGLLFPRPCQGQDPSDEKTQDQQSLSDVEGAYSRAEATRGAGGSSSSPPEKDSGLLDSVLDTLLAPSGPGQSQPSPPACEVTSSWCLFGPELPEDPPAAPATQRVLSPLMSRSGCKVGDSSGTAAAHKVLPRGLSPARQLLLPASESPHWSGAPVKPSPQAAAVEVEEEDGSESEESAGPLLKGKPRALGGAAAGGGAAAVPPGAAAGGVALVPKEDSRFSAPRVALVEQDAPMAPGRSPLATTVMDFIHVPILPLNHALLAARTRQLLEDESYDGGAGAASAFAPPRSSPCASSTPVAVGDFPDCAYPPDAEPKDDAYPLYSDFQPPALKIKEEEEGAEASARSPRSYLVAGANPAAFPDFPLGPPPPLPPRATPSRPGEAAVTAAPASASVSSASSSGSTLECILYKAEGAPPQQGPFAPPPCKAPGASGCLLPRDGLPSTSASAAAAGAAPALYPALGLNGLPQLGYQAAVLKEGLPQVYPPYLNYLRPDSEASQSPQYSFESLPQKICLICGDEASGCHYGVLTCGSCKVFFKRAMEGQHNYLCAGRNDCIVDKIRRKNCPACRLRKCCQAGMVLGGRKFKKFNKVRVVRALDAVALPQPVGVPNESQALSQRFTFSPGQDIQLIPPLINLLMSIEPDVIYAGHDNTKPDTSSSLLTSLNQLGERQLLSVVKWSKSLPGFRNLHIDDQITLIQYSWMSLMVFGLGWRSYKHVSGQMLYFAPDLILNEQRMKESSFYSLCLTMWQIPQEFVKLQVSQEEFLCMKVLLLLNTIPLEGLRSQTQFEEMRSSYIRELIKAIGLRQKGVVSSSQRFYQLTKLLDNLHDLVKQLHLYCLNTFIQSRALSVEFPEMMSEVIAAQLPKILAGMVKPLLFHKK
Sequence of Estrogen receptor (Homo sapiens) (P03372 whole entry, looked up): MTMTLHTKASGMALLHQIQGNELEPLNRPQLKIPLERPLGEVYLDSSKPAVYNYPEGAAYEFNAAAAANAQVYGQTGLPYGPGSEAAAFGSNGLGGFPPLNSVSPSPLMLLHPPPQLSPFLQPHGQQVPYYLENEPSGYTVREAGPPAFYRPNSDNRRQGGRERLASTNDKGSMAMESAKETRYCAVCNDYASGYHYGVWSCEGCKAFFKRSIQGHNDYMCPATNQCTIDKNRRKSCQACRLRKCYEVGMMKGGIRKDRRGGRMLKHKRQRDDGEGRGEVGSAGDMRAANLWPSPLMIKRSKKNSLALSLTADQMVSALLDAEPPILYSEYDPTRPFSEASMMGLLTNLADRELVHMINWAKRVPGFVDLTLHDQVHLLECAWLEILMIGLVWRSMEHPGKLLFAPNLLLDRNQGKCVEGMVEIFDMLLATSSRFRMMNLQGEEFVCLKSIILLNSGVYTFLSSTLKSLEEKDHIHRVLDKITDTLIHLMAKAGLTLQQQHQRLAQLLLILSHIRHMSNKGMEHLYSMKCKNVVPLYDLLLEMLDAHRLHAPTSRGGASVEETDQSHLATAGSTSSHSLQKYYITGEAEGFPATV

For `CN(C)C(=O)Oc1cccc([N+](C)(C)C)c1`, the Potency entry in assay [1], in assay [2], in [6], in assay [7], in assay [8] and in [9] was “inactive” each time. Besides, the Potency result in [10], in [15] and in assay [16] was “inactive” throughout. Besides, the compound was called inactive in assay [3], in assay [4], in assay [5], in [11], in assay [12] and in assay [13]. In addition, the compound was classed as inactive in assay [14].
In the case of `CCOc1ccc2nc(S(N)(=O)=O)sc2c1`, the Potency entry in [1], in assay [2], in [6], in assay [7], in [9] and in assay [10] was “inactive” in each case. Also, the Potency result in assay [15] and in [16] was “inactive” throughout. Also, the compound was called inactive in assay [3], in [17], in assay [5], in assay [11], in [12] and in assay [13]. Besides, the compound was classed as inactive in assay [14].
On to `CCCCN1C=CN(C)C1`, for which the activity change, negative = cytotoxicity in assay [1] was 0.886% [at 19 µM]; in assay [2] it was 2.46% [at 19 µM]; in assay [3] it was -4.66% [at 19 µM]; in [6], 0.508% [at 19 µM]; in assay [9], -2.54% [at 18.9 µM]; in [12], -1.56% [at 15.8 µM]. For the same compound, the activity change, negative = cytotoxicity in assay [16] was -1.91% [at 19 µM]. Also, the activation was 0.706% [at 19 µM] in assay [17] and 4.63% [at 15.8 µM] in assay [13]. Further, in [4], the cAMP activity change was -4.22% [at 18.9 µM]. The activity change, negative = inhibition in assay [5] is 1.39% [at 19 µM]. Also, the Potency in assay [7] was 2.46 µM (active). In addition, the viability change, negative = cytotoxic in assay [11] is -11.6% [at 15.8 µM].
On to `Cc1ccnc(NS(=O)(=O)c2ccc(N)cc2)n1`, for which the Potency result in assay [1], in assay [2], in [6], in assay [7], in [8] and in assay [9] was “inactive” in each case. Besides, the Potency entry in assay [10] and in assay [16] was “inactive” each time. Further, the call in [3], in assay [17], in [4], in assay [5], in [11] and in assay [12] was inactive. Moreover, the call in assay [13] was inactive.
For the compound `O=C(O)CC(C(=O)O)S(=O)(=O)O` (centres undefined), the Potency result in assay [1], in [2], in [6], in assay [7], in [8] and in [10] was “inactive” each time. The Potency result in assay [15] and in assay [16] was “inactive” in each case. In addition, the outcome in assay [3], in assay [4], in assay [5], in assay [11], in assay [13] and in assay [14] was inactive.
For the compound `Cc1c(N)c(=O)n(-c2ccccc2)n1C`, the Potency entry in assay [1], in assay [2], in assay [6], in assay [7], in [8] and in [9] was “inactive” in each case. For the same compound, the Potency entry in assay [10], in [15] and in [16] was “inactive” in each case. Moreover, the call in [3], in assay [4], in [5], in assay [11], in assay [12] and in assay [13] was inactive. The compound was called inactive in assay [14].
As for `Cc1ccc(C(=O)Nc2ccc(S(=O)(=O)O)c3cc(S(=O)(=O)O)cc(S(=O)(=O)O)c23)cc1NC(=O)c1cccc(NC(=O)Nc2cccc(C(=O)Nc3cc(C(=O)Nc4ccc(S(=O)(=O)O)c5cc(S(=O)(=O)O)cc(S(=O)(=O)O)c45)ccc3C)c2)c1`, the Potency entry in assay [1], in assay [2], in [6], in [7], in [8] and in assay [9] was “inactive” throughout. Also, the Potency entry in assay [15] and in assay [16] was “inactive” in each case. The outcome in [3], in assay [4], in [5], in assay [11], in assay [12] and in [13] was inactive. Also, the result in assay [14] was inactive.
In the case of `CC(=O)Oc1cccc(C)c1`, the Potency result in assay [1], in assay [2], in assay [6], in assay [7], in assay [8] and in assay [9] was “inactive” in each case. Besides, the Potency result in [10], in [15] and in assay [16] was “inactive” throughout. Further, the outcome in [3], in [4], in [5], in assay [11], in assay [13] and in assay [14] was inactive.
